How the values were obtained:
Test in all cases: log2 ratio of Biotin-Ahx-Ub-VS probe labelling (fragment/DMSO); higher = less target engagement (more negative = stronger competition), active = hit call of the paper (q ≤ 0.05, log2 ratio ≤ -1)
Settings in all cases: compound concentration: 200 uM; treatment time: 3 h
[1] = target: T1, USP42 (UniProt Q9H9J4)
T1 sequence (whole entry): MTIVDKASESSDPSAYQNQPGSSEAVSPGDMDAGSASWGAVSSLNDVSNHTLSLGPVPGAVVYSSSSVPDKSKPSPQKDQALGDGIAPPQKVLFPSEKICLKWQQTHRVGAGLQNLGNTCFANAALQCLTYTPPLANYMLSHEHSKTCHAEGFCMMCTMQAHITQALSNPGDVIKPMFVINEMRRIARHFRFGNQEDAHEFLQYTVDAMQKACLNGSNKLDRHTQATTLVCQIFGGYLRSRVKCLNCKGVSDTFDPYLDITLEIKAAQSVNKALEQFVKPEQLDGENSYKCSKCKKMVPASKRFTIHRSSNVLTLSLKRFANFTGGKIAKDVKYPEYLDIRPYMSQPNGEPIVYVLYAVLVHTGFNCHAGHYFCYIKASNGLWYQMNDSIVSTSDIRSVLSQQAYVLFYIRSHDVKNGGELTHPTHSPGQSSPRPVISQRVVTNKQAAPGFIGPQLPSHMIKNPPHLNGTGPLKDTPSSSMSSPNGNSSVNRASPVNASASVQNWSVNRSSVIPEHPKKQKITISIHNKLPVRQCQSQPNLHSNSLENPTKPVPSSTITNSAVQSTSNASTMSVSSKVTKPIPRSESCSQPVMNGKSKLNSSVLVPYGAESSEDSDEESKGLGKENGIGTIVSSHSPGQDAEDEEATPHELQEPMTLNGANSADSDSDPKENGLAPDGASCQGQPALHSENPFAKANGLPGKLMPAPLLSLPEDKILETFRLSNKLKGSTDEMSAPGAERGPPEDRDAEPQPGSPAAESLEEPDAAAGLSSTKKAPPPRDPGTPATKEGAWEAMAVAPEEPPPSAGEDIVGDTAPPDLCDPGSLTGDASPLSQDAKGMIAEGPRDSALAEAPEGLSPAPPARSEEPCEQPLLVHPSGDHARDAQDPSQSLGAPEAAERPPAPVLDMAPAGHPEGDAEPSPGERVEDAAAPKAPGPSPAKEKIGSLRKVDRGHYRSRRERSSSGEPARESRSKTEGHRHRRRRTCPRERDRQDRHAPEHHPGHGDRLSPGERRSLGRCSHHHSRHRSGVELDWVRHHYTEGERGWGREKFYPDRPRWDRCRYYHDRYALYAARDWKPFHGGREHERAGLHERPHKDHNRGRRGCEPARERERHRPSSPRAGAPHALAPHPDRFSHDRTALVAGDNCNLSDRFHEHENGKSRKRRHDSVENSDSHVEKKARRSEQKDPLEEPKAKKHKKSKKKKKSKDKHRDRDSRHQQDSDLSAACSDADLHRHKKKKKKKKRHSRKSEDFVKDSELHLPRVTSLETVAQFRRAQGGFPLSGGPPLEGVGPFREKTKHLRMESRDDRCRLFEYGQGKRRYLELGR
How it was run: (§1)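 Labelled DUBs were enriched with NeutrAvidin, digested with LysC and trypsin, and run by diaPASEF LC-MS/MS. The labelling used Biotin-Ahx-Ub-VS at 0.5 µM final for 1 h on HEK293T lysate (495 µg per sample) previously treated in triplicate with fragment at 200 µM or vehicle for 3 h. Values are average log2 fragment/vehicle ratios by unpaired t-test on global-median-normalised Spectronaut quantities of proteins with ≥2 unique peptides.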

[2] = target: USP46 (UniProt P62068)
How it was run: as §1

[3] = target: T2, USP47 (UniProt Q96K76)
T2 sequence (whole entry): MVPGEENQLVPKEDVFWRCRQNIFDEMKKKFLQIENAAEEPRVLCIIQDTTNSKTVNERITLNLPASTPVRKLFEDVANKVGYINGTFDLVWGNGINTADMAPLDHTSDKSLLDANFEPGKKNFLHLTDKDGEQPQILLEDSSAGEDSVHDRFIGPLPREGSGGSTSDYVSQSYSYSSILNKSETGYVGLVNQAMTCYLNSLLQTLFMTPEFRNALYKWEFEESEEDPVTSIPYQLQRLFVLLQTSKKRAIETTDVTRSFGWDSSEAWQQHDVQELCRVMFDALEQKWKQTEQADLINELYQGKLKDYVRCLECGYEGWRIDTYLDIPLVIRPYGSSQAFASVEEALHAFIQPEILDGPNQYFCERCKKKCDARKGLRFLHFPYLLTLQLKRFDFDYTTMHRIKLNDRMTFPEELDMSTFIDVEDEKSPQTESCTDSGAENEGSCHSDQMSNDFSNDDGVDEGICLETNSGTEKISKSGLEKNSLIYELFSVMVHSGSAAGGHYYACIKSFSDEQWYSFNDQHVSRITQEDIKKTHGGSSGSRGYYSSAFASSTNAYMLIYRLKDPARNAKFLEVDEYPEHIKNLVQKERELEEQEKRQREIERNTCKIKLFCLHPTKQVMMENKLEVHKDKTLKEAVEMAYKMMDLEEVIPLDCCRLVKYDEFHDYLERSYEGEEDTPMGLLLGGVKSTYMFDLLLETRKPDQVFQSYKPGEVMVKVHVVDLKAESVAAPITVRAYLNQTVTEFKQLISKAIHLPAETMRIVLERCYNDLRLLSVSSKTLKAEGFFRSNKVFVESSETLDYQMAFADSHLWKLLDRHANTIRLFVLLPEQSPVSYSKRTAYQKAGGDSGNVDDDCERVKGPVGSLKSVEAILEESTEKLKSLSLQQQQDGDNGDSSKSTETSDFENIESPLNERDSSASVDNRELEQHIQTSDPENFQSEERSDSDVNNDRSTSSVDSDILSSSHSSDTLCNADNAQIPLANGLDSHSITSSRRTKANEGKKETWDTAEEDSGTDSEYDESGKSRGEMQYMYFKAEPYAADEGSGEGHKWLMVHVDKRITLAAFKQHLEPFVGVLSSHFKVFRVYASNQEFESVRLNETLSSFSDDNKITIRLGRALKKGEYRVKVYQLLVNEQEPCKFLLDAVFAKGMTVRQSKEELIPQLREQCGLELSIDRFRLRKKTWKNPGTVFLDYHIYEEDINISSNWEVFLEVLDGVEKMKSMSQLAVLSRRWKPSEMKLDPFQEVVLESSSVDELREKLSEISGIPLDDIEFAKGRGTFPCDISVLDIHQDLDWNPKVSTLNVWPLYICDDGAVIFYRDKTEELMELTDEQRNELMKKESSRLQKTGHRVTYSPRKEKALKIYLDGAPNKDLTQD
How it was run: as §1

[4] = target: T3, USP48 (UniProt Q86UV5)
T3 sequence (whole entry): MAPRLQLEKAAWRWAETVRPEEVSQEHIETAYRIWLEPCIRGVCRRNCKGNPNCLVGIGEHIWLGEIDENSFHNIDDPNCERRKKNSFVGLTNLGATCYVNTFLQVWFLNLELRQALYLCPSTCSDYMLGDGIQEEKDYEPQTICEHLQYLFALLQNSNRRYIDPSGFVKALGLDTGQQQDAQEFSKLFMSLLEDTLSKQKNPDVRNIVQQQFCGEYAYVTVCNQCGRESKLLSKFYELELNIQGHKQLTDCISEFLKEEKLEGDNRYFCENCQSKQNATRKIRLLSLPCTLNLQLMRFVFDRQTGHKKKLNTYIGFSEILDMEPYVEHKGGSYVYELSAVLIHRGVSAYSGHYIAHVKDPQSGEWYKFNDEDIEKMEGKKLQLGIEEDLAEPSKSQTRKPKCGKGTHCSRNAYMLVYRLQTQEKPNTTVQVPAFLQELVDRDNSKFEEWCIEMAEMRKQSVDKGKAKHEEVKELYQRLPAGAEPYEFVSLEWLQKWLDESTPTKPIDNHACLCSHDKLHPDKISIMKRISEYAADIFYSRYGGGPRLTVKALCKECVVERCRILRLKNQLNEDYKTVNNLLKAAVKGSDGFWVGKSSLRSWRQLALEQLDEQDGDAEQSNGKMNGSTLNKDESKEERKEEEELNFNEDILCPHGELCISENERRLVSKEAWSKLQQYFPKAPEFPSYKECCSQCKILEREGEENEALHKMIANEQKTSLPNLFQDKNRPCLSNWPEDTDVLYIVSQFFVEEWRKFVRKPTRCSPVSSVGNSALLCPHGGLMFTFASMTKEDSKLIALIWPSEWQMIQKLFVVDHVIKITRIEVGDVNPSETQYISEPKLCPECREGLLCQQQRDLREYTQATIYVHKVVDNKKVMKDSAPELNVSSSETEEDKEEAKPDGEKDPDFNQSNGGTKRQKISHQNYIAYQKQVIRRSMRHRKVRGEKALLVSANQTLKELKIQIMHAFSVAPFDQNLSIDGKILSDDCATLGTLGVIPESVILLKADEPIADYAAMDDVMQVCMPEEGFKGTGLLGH
How it was run: as §1

[5] = target: T4, USP5 (UniProt P45974)
T4 sequence (whole entry): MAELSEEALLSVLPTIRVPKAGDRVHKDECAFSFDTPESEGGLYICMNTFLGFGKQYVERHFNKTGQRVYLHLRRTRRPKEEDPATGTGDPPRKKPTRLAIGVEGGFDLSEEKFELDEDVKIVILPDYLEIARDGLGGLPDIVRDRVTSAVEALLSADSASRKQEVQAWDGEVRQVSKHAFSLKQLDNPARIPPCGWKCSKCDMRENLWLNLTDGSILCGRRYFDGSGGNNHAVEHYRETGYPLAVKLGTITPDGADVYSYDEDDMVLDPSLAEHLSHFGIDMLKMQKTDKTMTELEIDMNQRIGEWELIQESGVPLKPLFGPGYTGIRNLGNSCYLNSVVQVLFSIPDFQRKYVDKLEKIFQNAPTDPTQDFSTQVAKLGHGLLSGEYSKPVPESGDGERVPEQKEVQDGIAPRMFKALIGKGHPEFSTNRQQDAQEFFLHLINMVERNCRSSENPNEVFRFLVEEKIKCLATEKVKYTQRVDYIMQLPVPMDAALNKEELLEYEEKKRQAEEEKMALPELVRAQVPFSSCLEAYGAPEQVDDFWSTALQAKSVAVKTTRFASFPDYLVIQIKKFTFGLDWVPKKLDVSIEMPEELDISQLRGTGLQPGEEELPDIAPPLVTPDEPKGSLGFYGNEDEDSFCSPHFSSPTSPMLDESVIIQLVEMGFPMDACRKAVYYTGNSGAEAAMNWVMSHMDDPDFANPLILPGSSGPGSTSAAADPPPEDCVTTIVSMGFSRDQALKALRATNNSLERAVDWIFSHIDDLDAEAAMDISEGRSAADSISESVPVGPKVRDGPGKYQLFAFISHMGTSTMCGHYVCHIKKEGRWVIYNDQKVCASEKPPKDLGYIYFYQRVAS
How it was run: as §1

[6] = target: USP54 (UniProt Q70EL1)
How it was run: as §1

[7] = target: USP7 (UniProt Q93009)
How it was run: as §1

[8] = target: T5, USP8 (UniProt P40818)
T5 sequence (whole entry): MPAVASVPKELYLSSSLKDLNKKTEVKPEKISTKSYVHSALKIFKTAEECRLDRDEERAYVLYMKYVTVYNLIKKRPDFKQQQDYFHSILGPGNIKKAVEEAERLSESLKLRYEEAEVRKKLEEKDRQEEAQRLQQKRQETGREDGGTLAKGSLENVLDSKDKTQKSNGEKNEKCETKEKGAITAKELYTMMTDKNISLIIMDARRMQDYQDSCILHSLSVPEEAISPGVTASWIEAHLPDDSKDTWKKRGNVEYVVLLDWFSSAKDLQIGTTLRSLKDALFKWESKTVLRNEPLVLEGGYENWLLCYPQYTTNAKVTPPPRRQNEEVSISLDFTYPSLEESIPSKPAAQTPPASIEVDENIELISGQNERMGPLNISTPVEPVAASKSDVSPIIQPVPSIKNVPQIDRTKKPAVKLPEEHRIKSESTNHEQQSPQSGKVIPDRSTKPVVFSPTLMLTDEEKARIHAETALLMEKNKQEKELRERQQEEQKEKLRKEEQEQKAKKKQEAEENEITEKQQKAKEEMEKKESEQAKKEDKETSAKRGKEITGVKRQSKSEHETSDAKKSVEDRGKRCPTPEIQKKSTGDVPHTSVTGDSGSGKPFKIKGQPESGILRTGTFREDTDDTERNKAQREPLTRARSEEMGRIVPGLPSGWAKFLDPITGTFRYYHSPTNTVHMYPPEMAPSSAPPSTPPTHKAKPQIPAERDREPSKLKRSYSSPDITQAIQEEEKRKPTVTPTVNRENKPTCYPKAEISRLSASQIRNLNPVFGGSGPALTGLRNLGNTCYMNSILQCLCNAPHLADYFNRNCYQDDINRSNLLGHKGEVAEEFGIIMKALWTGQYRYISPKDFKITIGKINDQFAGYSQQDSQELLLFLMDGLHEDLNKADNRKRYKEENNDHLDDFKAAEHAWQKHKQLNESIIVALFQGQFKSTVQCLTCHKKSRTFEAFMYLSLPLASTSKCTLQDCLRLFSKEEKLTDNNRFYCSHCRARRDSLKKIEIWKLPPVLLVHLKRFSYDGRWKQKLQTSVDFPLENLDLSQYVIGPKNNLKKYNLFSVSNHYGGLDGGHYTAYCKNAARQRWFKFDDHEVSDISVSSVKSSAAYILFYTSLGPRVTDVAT
How it was run: as §1

[9] = target: USP9X (UniProt Q93008)
How it was run: as §1

[10] = target: UniProt O00487
How it was run: as §1

Measured: log2 ratio of Biotin-Ahx-Ub-VS probe labelling

Sequence of USP9X (Q93008 whole entry): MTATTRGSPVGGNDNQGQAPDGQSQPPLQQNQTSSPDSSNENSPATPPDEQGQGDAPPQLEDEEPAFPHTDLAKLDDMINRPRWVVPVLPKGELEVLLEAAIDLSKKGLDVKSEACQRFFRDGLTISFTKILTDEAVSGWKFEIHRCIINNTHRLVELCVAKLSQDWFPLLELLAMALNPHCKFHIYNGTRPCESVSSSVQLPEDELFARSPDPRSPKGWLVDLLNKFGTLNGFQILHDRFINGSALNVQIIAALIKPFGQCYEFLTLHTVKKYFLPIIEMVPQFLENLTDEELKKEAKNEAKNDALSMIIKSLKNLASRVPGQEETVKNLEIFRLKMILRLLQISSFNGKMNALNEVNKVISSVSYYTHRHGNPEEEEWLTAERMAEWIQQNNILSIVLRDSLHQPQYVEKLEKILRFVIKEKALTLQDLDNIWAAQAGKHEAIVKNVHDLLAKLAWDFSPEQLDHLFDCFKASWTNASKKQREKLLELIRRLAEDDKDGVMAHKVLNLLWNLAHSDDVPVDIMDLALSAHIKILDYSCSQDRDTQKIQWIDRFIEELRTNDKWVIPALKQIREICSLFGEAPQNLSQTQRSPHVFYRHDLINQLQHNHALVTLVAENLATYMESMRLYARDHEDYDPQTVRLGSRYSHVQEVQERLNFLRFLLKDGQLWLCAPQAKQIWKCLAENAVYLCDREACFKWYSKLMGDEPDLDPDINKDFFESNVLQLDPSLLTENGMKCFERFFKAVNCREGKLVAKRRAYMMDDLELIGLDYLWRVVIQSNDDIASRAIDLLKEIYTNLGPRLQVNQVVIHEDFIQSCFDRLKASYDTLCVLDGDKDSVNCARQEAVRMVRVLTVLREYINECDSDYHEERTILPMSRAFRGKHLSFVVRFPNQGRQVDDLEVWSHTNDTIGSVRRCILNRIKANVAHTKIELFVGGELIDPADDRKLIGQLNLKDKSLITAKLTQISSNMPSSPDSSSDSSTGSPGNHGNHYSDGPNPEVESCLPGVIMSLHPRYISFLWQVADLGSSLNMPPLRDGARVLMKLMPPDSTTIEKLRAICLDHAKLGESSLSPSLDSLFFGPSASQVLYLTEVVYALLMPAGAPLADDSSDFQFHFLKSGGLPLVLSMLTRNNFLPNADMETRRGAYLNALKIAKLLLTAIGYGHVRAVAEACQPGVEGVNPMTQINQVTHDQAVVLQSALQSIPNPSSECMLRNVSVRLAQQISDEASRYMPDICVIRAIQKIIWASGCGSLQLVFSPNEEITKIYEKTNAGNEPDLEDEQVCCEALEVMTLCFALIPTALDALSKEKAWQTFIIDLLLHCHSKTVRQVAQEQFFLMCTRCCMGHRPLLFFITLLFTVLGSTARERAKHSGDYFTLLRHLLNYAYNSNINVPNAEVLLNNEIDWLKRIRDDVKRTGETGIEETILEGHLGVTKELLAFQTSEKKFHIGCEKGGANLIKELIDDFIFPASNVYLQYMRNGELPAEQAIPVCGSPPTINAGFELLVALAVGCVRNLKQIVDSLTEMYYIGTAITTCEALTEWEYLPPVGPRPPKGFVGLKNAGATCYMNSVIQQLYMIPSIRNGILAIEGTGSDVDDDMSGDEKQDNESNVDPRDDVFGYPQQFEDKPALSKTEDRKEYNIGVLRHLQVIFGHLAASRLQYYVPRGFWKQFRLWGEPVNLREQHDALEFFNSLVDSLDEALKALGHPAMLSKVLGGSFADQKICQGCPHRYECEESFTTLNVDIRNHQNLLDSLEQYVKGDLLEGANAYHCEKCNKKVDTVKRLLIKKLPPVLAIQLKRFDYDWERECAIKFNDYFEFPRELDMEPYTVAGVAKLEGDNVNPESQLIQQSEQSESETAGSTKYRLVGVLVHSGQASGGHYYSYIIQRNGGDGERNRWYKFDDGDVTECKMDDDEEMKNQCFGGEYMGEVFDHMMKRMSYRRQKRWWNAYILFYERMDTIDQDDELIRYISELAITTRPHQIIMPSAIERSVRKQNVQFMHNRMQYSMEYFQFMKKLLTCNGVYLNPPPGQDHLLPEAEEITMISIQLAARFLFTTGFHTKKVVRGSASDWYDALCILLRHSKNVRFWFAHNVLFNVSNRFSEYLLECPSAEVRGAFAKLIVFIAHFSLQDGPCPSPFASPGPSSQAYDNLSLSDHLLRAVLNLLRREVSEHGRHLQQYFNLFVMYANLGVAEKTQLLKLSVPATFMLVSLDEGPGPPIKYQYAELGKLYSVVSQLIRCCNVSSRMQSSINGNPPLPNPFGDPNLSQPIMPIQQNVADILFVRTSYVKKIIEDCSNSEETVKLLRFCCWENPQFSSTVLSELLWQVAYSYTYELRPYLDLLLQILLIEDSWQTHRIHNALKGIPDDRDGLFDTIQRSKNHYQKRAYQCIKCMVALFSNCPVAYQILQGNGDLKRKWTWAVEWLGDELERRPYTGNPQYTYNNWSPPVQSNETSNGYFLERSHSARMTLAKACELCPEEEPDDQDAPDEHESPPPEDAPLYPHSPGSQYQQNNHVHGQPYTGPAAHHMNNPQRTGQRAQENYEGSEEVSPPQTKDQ
Sequence of UniProt O00487 (O00487 whole entry): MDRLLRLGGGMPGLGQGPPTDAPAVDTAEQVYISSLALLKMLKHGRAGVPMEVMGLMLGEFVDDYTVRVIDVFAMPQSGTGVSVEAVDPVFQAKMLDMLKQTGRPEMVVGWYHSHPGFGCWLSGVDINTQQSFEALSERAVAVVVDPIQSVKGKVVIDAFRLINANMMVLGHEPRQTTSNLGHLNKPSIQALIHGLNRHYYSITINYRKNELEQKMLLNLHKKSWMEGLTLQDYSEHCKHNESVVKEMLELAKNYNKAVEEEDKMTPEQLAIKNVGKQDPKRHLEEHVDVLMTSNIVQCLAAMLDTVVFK
Sequence of USP46 (P62068 whole entry): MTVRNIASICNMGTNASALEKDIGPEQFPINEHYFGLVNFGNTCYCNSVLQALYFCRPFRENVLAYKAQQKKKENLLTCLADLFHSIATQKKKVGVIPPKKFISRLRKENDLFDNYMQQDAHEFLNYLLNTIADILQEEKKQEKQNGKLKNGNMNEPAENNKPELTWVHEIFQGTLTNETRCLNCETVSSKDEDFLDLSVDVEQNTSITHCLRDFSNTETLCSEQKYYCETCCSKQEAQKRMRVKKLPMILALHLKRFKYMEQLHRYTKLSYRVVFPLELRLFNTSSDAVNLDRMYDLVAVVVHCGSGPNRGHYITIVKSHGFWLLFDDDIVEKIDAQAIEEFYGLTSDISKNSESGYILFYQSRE
Sequence of USP7 (Q93009 whole entry, looked up): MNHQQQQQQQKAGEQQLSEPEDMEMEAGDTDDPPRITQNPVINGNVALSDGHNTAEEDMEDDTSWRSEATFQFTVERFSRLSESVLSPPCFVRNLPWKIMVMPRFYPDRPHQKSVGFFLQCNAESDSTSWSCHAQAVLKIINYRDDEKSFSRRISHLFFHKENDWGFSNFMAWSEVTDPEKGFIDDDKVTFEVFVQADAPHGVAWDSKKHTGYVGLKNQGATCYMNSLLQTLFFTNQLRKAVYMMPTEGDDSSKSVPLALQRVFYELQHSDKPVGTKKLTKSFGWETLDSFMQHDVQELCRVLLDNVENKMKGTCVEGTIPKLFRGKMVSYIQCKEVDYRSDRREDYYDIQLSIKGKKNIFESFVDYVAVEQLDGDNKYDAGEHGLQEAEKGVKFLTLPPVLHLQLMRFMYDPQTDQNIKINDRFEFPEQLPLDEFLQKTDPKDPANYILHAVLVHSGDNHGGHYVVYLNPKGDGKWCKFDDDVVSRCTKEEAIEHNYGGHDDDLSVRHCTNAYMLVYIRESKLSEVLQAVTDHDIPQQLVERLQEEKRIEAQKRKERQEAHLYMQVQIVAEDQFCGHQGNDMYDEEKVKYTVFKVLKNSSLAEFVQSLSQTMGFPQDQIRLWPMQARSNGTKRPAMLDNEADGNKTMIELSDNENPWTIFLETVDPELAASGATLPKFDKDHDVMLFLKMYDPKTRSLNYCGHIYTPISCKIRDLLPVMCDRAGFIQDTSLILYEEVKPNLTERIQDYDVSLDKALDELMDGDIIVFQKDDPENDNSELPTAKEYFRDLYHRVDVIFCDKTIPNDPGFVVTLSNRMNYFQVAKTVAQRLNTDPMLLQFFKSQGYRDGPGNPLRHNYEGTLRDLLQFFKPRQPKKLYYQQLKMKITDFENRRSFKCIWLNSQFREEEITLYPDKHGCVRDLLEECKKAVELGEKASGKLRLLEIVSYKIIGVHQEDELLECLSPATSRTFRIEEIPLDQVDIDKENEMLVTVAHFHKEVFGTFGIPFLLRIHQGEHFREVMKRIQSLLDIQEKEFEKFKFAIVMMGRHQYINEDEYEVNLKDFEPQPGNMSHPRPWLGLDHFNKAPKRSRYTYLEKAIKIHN

CCc1c[nH]c(CNC(=O)CCl)n1.Cl
inactive: [1] 0.203 | [2] -0.136 | [3] -0.108 | [4] -0.267 | [5] -0.335 | [6] 0.304 | [7] -0.288 | [8] -0.335 | [9] -0.236 | [10] -0.193

Source: the supplement of paper PMC11732987, “Enantioselective OTUD7B fragment discovery through chemoproteomics screening and high-throughput optimisation” (Communications Chemistry, 2025)
